Measurements taken from PubChem BioAssay (NCATS).
A number with no mark means an inactive call. Results filed as inconclusive are left out. Activity calls are given as the source filed them. Unless noted, the call rests on the fitted dose curve; in most records, active means well fitted curve in the direction sought with a large enough effect; inconclusive means small, poorly fitted or top-dose-only effect, or another doubt; inactive means no such curve, though single readings can be large; an effect the other way counts as inactive or inconclusive.

Legend:
[1] = target: Lysosomal acid glucosylceramidase (Homo sapiens) (UniProt P04062); assay: Glucocerebrosidase-p2 (AID 348; in the data active means potency below about 10 µM; further: potency means the concentration at half of the fitted maximal effect); details: purified GBA, blue fluorogenic substrate, 40 min
Procedure, shortened: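 Normal human glucocerebrosidase (0.2 nM) with blue fluorogenic substrate (80 uM final) in citrate/phosphate pH 5.9 with 10mM sodium taurocholate, 0.01% tween-20; 40 min RT, NaOH/glycine stop; fluorescence Ex 365/Em 440; AC50 from a titration from 0.6 nM upwards.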

[2] = target: Cytochrome P450 1A2 (Homo sapiens) (UniProt P05177); assay: p450-cyp1a2 (AID 410; calls by dose curve; further: potency means the concentration at half of the fitted maximal effect); details: recombinant CYP1A2, luciferin-ME demethylation, luminescence; series mostly up to 57 µM
Procedure, shortened: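 20nM CYP1A2, 100uM Luciferin-ME (=Km), 100mM KPO4; cpd 10 min RT; +NADPH regen, 60 min RT; stop/detect 20 min; luminescence. Normalized to furafylline 57 uM = full inhibition.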

[3] = Stat Signaling Pathway (AID 446; active means well fitted curve in either direction with a large enough effect, not every such curve was filed as active;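 further: ME-180 cervical cancer cells given 40 pM IL-6 alongside compound; SIE-controlled beta-lactamase reporter measured as 460/530 nm FRET emission ratio; on the % scale 0 is the no-effect control and ±100 the full control effect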); details: ME-180 SIE beta-lactamase reporter, IL-6 stimulated, 5 h; at 7.69 µM (top of the series) unless noted
Procedure, shortened: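 FRET read-out (405 nm excitation, 460/530 nm emission) of a beta-lactamase reporter under a STAT-inducible element in ME-180 cervical carcinoma cells. Cells with compound receive 40 pM IL-6 for 5 h. Values are normalised to AC90 stimulation and AC90 JAK-inhibitor controls.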

[4] = target: Glucocorticoid receptor (Homo sapiens) (UniProt P04150); assay: GR-GFP Redistribution (AID 450;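 active means compounds whose dose series gives a full or clear partial fitted curve of increased nuclear translocation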; further: potency means the concentration at half of the fitted maximal effect); details: U2OS GR-GFP nuclear translocation, laser cytometry, 2 h
[5] = target: Glucocorticoid receptor (Homo sapiens) (UniProt P04150); assay: GR-EFC Redistribution (AID 451; calls by dose curve; further: potency means the concentration at half of the fitted maximal effect); details: CHO-K1 GR-EFC translocation, beta-gal luminescence, 2 h
Procedure, shortened: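 CHO-K1 cells expressing nuclear EA and GR-ED fragments of b-gal; compounds titrated up to 46 uM final, 2 h at 37 C. GR nuclear translocation read as complemented b-gal luminescence after 1 h RT detection.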

[6] = target: Mitogen-activated protein kinase 10 (Mus musculus) (UniProt Q61831); assay: JNK3 AlphaScreen Assay (AID 530; active means well fitted curve in either direction with a large enough effect, not every such curve was filed as active;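 further: kinase came from lysate of stimulated human HepG2 cells; signal reports phosphorylation of biotinylated GST-cJun 1-79 at Ser73 with 10 µM ATP; on the % scale 0 is the no-effect control and ±100 the full control effect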); details: JNK3 lysate, c-Jun phosphorylation; series mostly up to 57.1 µM
Procedure, shortened: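 HepG2 lysate (IL-1b/TNFa pre-activated) + biotin-GST-cJun 1-79 + anti-pSer73 cJun; cpd titration, 15 min RT; ATP 10 uM start; Tris pH 7.6, MgCl2, DTT, vanadate; beads in EDTA buffer; AlphaScreen.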

[7] = target: Cytochrome P450 3A4 (Homo sapiens) (UniProt P08684); assay: qHTS Assay for Inhibitors and Substrates of Cytochrome P450 3A4 (AID 884); details: recombinant CYP3A4, Luciferin-PPXE luminescence; series mostly up to 57.1 µM; further: potency means the concentration at half of the fitted maximal effect; nearly all actives have a fitted effect of over 50% in size
Procedure, shortened: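 Luminescent readout of luciferin produced by CYP3A4 (20 nM) dealkylation of Luciferin-PPXE, 25 uM (its KM). NADPH-driven reaction ran 60 min at RT after 10 min compound preincubation; data scaled to 57 uM ketoconazole as 100% inhibition.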

[8] = target: Cytochrome P450 3A4 (Homo sapiens) (UniProt P08684); assay: qHTS Assay for Activators of Cytochrome P450 3A4 (AID 885); details: recombinant CYP3A4, Luciferin-PPXE luminescence, 60 min; series mostly up to 57.1 µM; further: nearly all actives have a fitted effect of over 65% in size
Procedure, shortened: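 Luminescent readout of luciferin formed from 25 uM Luciferin-PPXE (KM level) by 20 nM CYP3A4 in 200 mM KPO4, with 60 min NADPH-driven reaction at room temperature after 10 min compound exposure. Ketoconazole (57 uM) defined 100% inhibition.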

[9] = target: Dual specificity protein kinase CLK4 (Homo sapiens) (UniProt Q9HAZ1); assay: qHTS Assay for Inhibitors of CDC-like Kinase 4 (Kinase-Glo Assay) (AID 1770); details: recombinant Clk4, Kinase-Glo ATP depletion luminescence; series mostly up to 66.7 µM; further: nearly all actives have a fitted effect of over 65% in size; further: potency means the concentration at half of the fitted maximal effect
Procedure, shortened: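 Clk4 25 nM, RS peptide 100 uM, ATP 1 uM, pH 7.5 Tris, 10 mM MgCl2, 2.5 mM DTT; 4.5 h RT; ATP depletion read by Kinase-Glo luminescence.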

[10] = target: Dual specificity protein kinase CLK4 (Homo sapiens) (UniProt Q9HAZ1); assay: qHTS Assay for Inhibitors of CDC-like Kinase 4 (ADP-Glo Assay) (AID 1771); details: recombinant CLK4, ADP-Glo luminescence; series mostly up to 80 µM; further: nearly all actives have a fitted effect of over 70% in size; further: potency means the concentration at half of the fitted maximal effect
Procedure, shortened: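 25 nM Clk4, 100 uM RS peptide, 1 uM ATP (final); 2 mM MgCl2, 0.5 mM EGTA, 2.5 mM DTT, 0.01% Triton X-100; 1 hr RT. ADP-Glo readout: ATP depletion 45 min, conversion/luciferase 30 min, luminescence.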

[11] = target: Dual specificity protein kinase CLK4 (Homo sapiens) (UniProt Q9HAZ1); assay: qHTS Assay for Inhibitors of CDC-like Kinase 4 (ADP-FP Assay) (AID 1795); details: Transcreener ADP fluorescence polarization; series mostly up to 50 µM; further: nearly all actives have a fitted effect of over 60% in size; further: potency means the concentration at half of the fitted maximal effect
Procedure, shortened: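 Kinase activity was followed as ADP output, converted from fluorescence polarization with a calibration curve. Reactions ran one hour at low ATP (1 uM) with RS peptide substrate.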

[12] = target: Ubiquitin carboxyl-terminal hydrolase 1 (Homo sapiens) (UniProt O94782); assay: Inhibitors of USP1/UAF1: Pilot qHTS (AID 504865); details: purified USP1/UAF1, Ub-rhodamine cleavage fluorescence; series mostly up to 54.9 µM;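 further: rhodamine fluorescence freed from ubiquitin-rhodamine substrate followed over time; top concentration of the series differs between compounds; on the % scale 0 is the no-effect control and ±100 the full control effect; nearly all actives have a fitted effect of over 35% in size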
Procedure, shortened: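 Enzyme-free wells gave the negative control, while test wells held 1nM USP1/UAF1 preincubated with compound for 15 min at room temperature. Ub-Rho at 150nM final started the reaction, and fluorescence at 480/540 nm was recorded kinetically.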

[13] = Primary qHTS for small molecule stabilizers of the endoplasmic reticulum resident proteome: Secreted ER Calcium Modulated Protein (SERCaMP) assay (AID 1508630); details: SH-SY5Y GLuc-SERCaMP (Gaussia luciferase released on ER calcium loss) secretion, thapsigargin, luminescence; series mostly up to 38.4 µM; further: on the % scale 0 is the no-effect control and ±100 the full control effect
Procedure, shortened: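 The SH-SY5Y reporter protocol was run at 3 concentrations up to 38.3 uM (primary) or 11 concentrations (follow-up): 16 h compound, 100 nM thapsigargin for 4 h, then extracellular luciferase luminescence.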

[14] = NFAT Signaling Pathway (AID 444; active means well fitted curve in either direction with a large enough effect, not every such curve was filed as active;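 further: carbachol stimulus at about its EC50 of 1 µM final; on the % scale 0 is the no-effect control and ±100 the full control effect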); details: Jurkat NFAT-bla M1, carbachol, beta-lactamase ratio, 5 h; at 7.69 µM (top of the series) unless noted
Procedure, shortened: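 Jurkat cells with NFAT-driven β-lactamase reporter and co-expressed M1 receptor, stimulated with carbachol (final 1 uM, ~EC50), compound titration, 5 h at 37 °C. CCF4 loaded 1 h at RT; 460/530 nm ratio gave %activity and AC50.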

[15] = target: 3',5'-cyclic-AMP phosphodiesterase 4B (Homo sapiens) (UniProt Q07343); assay: qHTS Assay for Inhibitors of PDE-IV (AID 607; active means well fitted activation curve with a large enough effect in the main read-out, with a control signal flat, not every such curve was filed as active; further: % of control where 0% means no effect); details: HEK293 ACTOne CNG channel cells, membrane potential fluorescence; series mostly up to 22.9 µM
Procedure, shortened: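 Cell-based read-out of cAMP via a modified cyclic nucleotide-gated channel and membrane potential dye (535/590 nm) in HEK293 cells expressing PDE4 endogenously. Compounds tested up to 22.9 uM final; 100 uM RO 20-1724 reference.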

[16] = target: Cytochrome P450 2D6 (Homo sapiens) (UniProt P10635); assay: qHTS Assay for Inhibitors and Substrates of Cytochrome P450 2D6 (AID 891); details: recombinant CYP2D6, luciferin-ME EGE luminescence; series mostly up to 57.1 µM; further: potency means the concentration at half of the fitted maximal effect; nearly all actives have a fitted effect of over 60% in size
Procedure, shortened: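 Luminescent read-out of luciferin formed by 5 nM human CYP2D6 demethylating 30 uM Luciferin-ME EGE (Km level) over 60 min at room temperature after NADPH regeneration addition. Data normalized to full inhibition by 1.43 uM quinidine.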

[17] = qHTS Assay for Identification of Small Molecule Agonists for Hypoxia Response Element Signaling Pathway (AID 914; active means well fitted activation curve with a large enough effect in the signal ratio, with a control signal flat, not every such curve was filed as active; the % refers to the signal ratio; further: potency means the concentration at half of the fitted maximal effect); details: ME-180 HRE-bla reporter, beta-lactamase ratio, CoCl2, 17 h; activation: stronger effect = higher value
Procedure, shortened: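 HRE-bla ME-180 cells, overnight plating in Opti-MEM with 0.5% dialyzed FBS; cpd titration + EC50 CoCl2, 17 h, 37 degrees Celsius; CCF4 2.5 h RT; 460/530 nm ratio; AC50.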

[18] = AP1 Signaling Pathway (AID 357; active means well fitted curve in either direction with a large enough effect, not every such curve was filed as active); details: ME-180 (cervical carcinoma) AP-1-bla reporter, EGF-induced, beta-lactamase ratio, 5 h; at 7.69 µM (top of the series) unless noted
Procedure, shortened: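 First, ME-180 AP-1-bla cells were cultured overnight at 37 °C in low-serum Opti-MEM. Next, titrated compounds with EC50 EGF were incubated 5 hours. Finally, CCF4 was added for 2.5 hours and the 460/530 nm ratio recorded.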

Chain of 3',5'-cyclic-AMP phosphodiesterase 4B (Homo sapiens) (Q07343 whole entry, looked up): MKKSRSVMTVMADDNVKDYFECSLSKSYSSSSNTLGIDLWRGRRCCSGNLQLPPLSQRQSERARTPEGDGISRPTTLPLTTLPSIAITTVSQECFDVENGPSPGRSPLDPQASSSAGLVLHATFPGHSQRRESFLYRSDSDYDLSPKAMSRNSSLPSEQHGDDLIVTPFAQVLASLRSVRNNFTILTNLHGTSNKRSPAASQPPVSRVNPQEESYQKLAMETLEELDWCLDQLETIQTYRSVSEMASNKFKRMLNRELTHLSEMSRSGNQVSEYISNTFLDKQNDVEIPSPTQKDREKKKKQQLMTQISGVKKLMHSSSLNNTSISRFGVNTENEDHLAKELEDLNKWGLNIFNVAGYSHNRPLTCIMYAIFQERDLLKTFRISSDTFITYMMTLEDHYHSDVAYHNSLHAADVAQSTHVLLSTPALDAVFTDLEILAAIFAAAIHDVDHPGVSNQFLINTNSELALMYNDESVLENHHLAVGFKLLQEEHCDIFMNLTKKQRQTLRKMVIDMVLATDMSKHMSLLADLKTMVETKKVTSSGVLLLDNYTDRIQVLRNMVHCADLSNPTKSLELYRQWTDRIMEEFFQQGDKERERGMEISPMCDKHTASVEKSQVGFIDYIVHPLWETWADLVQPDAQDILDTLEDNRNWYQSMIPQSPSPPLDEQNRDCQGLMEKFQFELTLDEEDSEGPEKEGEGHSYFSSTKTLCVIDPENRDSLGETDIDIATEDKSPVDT
Chain of Ubiquitin carboxyl-terminal hydrolase 1 (Homo sapiens) (O94782 whole entry, looked up): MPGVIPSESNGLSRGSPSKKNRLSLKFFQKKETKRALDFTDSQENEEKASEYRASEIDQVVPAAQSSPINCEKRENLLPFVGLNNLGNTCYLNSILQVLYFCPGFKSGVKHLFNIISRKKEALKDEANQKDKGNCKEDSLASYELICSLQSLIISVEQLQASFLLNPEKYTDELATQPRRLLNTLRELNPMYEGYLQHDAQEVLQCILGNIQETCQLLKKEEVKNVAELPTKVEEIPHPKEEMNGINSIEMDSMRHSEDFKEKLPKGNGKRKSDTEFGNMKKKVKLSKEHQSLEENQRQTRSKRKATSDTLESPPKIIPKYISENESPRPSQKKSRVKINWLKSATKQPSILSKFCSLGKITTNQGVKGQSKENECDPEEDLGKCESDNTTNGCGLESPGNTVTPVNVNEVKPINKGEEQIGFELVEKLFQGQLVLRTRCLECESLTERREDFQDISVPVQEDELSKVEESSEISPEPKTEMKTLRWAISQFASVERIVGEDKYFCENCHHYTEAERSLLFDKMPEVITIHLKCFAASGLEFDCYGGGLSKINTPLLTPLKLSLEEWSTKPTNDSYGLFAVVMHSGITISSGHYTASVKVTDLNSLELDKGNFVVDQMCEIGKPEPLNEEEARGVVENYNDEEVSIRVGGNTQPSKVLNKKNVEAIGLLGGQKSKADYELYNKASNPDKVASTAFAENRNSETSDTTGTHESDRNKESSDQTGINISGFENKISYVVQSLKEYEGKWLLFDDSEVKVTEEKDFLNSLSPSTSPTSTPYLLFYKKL
Chain of Lysosomal acid glucosylceramidase (Homo sapiens) (P04062 whole entry, looked up): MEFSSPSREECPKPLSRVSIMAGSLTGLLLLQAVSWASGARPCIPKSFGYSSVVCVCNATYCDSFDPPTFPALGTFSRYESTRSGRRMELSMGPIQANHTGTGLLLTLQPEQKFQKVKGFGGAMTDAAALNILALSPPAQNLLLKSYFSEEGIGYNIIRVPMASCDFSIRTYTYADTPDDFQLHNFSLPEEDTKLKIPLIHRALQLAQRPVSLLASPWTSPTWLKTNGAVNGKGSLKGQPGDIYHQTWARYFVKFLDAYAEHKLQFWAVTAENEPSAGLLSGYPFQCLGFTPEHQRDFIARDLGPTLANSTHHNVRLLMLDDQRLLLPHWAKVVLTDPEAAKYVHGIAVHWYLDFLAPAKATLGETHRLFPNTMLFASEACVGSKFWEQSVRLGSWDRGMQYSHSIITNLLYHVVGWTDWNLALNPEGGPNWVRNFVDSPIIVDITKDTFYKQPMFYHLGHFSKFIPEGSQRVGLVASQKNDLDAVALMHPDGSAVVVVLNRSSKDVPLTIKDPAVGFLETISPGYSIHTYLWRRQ
Chain of Dual specificity protein kinase CLK4 (Homo sapiens) (Q9HAZ1 whole entry, looked up): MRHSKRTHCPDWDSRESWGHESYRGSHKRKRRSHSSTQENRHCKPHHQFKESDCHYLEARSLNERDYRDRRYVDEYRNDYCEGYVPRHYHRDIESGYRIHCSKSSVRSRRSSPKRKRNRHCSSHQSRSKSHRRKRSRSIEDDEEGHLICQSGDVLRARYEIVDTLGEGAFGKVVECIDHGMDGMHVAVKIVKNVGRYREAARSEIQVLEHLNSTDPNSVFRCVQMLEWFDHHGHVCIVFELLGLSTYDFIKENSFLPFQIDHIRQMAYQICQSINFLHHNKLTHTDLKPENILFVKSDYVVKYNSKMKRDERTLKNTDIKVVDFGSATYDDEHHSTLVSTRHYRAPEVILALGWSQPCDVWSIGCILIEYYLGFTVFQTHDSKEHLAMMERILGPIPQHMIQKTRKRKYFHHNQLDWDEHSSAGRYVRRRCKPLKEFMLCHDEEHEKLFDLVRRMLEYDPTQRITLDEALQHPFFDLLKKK
Chain of Cytochrome P450 3A4 (Homo sapiens) (P08684 whole entry, looked up): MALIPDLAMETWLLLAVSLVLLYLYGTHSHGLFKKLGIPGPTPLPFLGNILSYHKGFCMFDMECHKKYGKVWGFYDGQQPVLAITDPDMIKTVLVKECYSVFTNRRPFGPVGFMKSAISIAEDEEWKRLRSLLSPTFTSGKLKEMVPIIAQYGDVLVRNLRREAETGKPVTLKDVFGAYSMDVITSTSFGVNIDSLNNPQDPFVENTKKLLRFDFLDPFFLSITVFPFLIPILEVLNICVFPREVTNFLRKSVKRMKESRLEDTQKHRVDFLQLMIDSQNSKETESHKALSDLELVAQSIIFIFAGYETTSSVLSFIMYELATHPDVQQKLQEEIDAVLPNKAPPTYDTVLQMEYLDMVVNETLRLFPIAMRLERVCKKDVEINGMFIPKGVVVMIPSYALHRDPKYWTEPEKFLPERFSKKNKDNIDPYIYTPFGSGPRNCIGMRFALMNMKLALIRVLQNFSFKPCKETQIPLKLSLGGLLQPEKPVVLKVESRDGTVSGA
Chain of Glucocorticoid receptor (Homo sapiens) (P04150 whole entry, looked up, the tested form may be a part): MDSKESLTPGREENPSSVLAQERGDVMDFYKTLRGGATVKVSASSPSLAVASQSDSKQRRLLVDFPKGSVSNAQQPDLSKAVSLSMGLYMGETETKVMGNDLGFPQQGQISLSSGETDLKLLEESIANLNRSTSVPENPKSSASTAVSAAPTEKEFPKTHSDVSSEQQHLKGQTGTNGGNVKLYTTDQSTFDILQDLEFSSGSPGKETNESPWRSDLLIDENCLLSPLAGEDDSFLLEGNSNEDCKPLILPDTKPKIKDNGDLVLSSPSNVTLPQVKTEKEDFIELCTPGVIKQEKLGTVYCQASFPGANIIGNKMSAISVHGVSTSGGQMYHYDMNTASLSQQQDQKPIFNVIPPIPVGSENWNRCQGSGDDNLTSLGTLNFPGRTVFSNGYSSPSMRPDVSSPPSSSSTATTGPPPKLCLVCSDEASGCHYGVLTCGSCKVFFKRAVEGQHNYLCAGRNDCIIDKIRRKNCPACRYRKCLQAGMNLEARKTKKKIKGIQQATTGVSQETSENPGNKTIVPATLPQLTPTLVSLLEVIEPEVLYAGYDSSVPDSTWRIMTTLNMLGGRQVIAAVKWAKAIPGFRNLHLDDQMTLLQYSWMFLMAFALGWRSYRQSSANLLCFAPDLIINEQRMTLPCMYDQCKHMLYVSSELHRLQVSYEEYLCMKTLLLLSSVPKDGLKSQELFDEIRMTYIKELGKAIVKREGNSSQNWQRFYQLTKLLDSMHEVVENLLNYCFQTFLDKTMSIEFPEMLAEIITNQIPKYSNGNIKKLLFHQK
Chain of Cytochrome P450 1A2 (Homo sapiens) (P05177 whole entry, looked up): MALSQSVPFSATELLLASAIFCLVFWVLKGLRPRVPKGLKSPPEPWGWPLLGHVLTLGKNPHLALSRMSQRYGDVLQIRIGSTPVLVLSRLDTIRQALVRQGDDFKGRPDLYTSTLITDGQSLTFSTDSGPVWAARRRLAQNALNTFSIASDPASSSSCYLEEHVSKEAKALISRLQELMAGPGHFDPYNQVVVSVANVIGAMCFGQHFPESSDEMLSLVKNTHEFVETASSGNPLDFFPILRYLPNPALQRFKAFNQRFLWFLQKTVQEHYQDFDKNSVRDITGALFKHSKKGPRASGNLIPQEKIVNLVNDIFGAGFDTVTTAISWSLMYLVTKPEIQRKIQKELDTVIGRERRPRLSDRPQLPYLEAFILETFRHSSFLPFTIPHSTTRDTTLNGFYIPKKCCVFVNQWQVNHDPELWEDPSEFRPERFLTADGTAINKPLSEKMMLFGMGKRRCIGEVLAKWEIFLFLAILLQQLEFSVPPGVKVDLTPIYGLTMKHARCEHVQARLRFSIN
Chain of Cytochrome P450 2D6 (Homo sapiens) (P10635 whole entry, looked up): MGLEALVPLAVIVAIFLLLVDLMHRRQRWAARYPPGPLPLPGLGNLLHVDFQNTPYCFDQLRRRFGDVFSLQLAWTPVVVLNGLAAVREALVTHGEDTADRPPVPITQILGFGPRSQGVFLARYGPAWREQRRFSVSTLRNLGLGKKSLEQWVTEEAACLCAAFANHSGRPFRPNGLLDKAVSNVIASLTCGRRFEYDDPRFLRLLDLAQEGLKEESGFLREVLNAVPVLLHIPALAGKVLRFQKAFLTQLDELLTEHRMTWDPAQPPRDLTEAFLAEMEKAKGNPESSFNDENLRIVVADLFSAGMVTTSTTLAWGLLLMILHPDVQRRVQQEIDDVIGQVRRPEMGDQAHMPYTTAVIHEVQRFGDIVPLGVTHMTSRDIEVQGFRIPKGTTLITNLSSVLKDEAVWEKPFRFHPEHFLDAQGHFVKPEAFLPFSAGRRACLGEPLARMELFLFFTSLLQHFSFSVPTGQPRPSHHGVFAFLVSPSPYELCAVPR

SMILES	Potency [1] [µM]	Potency [2]	activity, negative = inhibition [3] [%]	Potency [4] [µM]	Potency [5] [µM]	Potency [6]	Potency [7]	Potency [8]	Potency [9]	Potency [10]	Potency [11]	Potency [12]	outcome [13]	activity change, negative = inhibition [14] [%]	Potency [15]	Potency [16]	Potency [17]	activity change, negative = inhibition [18] [%]
CS(=O)(=O)Nc1cccc(-c2ccc3ncnc(N4CCOCC4)c3c2)c1	> 11.4	12.6 µM (active)	-11.8	> 46	> 46	inactive	7.94 µM (active)	inactive	7.94 µM (active)	6.31 µM (active)	7.08 µM (active)	inactive	inactive					
Cn1c(=O)c(CCc2ccccc2)nc2cnc(Nc3ccccc3)nc21	> 11.4	1.26 µM (active)	-11.6	> 9.22		inactive		inactive	inactive	inactive	inactive	inactive	inactive	1.9				
c1cn(-c2ccnc(-c3ccc4c(c3)OCO4)n2)cn1	> 11.4	0.0251 µM (active)	5.91	> 46	> 46	inactive	0.631 µM (active)	inactive	2.51 µM (active)	2.24 µM (active)	3.98 µM (active)	inactive	inactive	17.8	inactive	3.16 µM (active)		
COc1ccc(-c2nc3cnc(OC)nc3n(CCc3ccccc3)c2=O)cc1	> 11.4	6.31 µM (active)	2.61	> 9.22	> 46	inactive		inactive	inactive	inactive	inactive	inactive	inactive	1.97				
COCCNc1ncnc2ccc(-c3c(C)noc3C)cc12	> 11.4	3.98 µM (active)		> 46	> 46	inactive		inactive	3.98 µM (active)	0.708 µM (active)	1.41 µM (active)	inactive	inactive		inactive		1.58 µM (active)	
CN(C)c1ncnc2ccc(-c3cccc(C#N)c3)cc12	> 11.4		21.1	> 46	> 46	inactive		inactive	14.1 µM (active)	15.8 µM (active)	inactive	inactive	inactive		inactive			-26.8
